# Results taken from the supplement of paper PMC10849652.
# Targets with a hit are over-represented here; the source holds about 7,900 in all. About 0.6% of all pairs of compound and target were hits. Unmarked numbers belong to inactive results.
# Compound: CC1=C(C2=C(C=C1)C(=O)C3=CC=CC=C3N2CCCN)C
# Test: log2 fold change, soluble protein after heating vs DMSO (PISA); higher = thermal stabilisation; K562 cells, 10 uM, 30 min; active = over 0.2 and 3.5 SD of the protein, either way, in both replicates (recomputed)
# Outline: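 Thermal stability values are relative to control samples and come from duplicates. They are expressed as log2 fold changes. For measurement, K562 cells (2×10^6 cells/mL) received 10 μM compound for 30 min, and aliquots were heated for 3 min over 48°C-58°C, pooled, and extracted at 4°C in PBS with 0.5% NP-40. Soluble protein, the supernatant after 21,000xg for 90 min, was quantified by TMTpro 16plex LC-MS/MS with equalised channel sums.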
# Sequence of UniProt Q86TP1 (Q86TP1 whole entry, looked up): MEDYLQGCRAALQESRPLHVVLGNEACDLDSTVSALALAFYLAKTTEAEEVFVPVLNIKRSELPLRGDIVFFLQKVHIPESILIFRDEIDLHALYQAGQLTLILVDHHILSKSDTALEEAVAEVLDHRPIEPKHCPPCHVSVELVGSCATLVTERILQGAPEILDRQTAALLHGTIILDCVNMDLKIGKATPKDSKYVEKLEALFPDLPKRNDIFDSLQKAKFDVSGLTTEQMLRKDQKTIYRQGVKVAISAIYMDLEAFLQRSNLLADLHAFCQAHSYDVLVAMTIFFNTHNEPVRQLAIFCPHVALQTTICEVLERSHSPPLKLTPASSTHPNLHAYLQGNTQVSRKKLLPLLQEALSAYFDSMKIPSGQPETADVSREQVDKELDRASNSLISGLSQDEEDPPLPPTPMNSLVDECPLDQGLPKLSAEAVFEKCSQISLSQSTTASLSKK
# Sequence of UniProt Q9BRP1 (Q9BRP1 whole entry, looked up): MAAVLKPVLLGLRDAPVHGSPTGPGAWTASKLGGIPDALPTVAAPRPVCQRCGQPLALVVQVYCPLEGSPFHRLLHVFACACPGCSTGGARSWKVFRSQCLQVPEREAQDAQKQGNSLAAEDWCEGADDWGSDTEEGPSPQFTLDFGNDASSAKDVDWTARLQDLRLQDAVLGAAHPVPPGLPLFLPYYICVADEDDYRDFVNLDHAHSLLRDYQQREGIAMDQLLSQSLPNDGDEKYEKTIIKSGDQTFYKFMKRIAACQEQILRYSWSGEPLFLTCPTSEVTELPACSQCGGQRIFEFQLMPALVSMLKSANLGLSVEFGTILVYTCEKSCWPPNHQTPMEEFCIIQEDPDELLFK
# Sequence of UniProt Q16401 (Q16401 whole entry, looked up): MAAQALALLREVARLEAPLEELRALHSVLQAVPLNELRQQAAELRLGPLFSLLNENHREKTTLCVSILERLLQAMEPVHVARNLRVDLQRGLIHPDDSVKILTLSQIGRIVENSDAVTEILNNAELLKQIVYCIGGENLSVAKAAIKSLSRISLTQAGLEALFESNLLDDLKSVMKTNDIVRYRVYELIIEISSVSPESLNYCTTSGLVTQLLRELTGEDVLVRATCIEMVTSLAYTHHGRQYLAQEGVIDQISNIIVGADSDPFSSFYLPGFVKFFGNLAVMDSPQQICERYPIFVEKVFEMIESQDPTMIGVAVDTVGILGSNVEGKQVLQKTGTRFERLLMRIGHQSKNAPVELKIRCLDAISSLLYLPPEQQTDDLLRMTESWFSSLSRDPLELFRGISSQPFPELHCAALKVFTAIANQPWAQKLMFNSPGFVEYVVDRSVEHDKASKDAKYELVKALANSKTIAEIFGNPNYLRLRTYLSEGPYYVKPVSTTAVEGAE
# Sequence of UniProt O60678 (O60678 whole entry, looked up): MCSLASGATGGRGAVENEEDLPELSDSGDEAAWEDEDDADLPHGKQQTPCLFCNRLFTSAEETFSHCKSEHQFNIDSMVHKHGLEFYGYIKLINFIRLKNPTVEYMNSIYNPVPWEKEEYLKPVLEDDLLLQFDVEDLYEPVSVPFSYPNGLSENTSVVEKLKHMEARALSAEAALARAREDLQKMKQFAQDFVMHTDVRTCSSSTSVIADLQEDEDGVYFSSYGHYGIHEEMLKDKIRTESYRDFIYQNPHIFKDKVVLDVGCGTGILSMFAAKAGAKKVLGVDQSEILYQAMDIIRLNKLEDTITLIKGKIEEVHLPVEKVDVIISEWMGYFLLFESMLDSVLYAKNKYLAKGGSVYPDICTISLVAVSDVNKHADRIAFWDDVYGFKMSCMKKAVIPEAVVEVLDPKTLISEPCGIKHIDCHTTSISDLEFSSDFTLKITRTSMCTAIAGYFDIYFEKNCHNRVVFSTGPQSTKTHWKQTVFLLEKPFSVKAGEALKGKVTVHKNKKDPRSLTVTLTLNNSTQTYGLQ
# Sequence of UniProt Q7RTV0 (Q7RTV0 whole entry, looked up): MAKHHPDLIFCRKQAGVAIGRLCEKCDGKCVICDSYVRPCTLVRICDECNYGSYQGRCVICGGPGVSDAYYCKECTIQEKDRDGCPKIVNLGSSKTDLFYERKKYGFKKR
# Sequence of UniProt Q10713 (Q10713 whole entry, looked up): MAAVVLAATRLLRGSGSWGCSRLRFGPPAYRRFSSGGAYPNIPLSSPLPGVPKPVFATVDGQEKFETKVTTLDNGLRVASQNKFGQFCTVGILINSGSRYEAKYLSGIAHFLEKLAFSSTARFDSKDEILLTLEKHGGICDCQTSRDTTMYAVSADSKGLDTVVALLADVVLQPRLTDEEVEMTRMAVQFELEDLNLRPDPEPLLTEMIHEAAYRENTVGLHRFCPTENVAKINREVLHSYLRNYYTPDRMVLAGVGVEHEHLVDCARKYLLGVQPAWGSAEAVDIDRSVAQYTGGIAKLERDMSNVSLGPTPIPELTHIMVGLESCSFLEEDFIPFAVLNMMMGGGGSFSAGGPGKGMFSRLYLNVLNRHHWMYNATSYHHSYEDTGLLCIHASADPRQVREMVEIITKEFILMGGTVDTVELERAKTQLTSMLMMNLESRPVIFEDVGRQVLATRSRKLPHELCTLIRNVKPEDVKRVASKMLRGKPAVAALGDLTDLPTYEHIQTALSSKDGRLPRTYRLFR
# Sequence of UniProt P28340 (P28340 whole entry, looked up): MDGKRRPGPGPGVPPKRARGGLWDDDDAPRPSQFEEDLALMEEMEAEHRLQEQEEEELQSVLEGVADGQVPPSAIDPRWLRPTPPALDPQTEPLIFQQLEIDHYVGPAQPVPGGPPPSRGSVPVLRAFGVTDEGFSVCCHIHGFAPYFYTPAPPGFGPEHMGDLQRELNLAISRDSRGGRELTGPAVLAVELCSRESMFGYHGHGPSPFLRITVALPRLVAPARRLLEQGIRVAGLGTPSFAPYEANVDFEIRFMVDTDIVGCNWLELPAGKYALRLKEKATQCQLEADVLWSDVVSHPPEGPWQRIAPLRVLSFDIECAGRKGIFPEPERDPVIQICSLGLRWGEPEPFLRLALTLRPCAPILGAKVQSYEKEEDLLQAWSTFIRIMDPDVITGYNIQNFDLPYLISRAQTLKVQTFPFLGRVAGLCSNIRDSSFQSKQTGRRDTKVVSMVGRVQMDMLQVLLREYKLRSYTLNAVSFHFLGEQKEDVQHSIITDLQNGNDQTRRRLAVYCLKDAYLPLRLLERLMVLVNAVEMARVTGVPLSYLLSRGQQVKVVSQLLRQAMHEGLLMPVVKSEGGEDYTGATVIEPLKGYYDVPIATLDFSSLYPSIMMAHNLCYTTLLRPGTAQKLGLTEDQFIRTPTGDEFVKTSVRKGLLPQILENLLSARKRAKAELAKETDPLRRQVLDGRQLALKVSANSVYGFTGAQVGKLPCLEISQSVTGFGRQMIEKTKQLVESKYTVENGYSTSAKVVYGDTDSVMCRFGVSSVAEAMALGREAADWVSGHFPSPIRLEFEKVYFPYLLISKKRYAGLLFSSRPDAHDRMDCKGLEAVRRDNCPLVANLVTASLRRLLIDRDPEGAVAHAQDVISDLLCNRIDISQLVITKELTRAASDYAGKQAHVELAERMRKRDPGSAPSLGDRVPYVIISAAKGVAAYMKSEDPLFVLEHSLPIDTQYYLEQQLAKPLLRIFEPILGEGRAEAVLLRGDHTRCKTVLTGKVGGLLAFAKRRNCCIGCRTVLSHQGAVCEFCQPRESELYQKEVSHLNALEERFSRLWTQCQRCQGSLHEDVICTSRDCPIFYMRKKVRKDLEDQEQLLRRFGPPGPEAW
# Sequence of UniProt Q9Y244 (Q9Y244 whole entry, looked up): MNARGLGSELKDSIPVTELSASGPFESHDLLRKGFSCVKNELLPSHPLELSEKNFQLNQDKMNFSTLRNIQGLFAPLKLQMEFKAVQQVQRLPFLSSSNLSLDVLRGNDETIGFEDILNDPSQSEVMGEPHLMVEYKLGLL
# Sequence of UniProt P49585 (P49585 whole entry, looked up): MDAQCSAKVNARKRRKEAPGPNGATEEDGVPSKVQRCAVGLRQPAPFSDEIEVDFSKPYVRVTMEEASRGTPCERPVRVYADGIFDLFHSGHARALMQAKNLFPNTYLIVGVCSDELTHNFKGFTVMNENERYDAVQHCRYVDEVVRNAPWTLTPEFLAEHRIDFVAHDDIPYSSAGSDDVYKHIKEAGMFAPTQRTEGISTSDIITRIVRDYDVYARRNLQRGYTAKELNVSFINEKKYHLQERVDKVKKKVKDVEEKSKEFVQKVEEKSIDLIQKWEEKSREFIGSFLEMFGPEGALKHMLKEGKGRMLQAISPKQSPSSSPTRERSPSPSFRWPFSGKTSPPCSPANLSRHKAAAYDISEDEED
# Sequence of UniProt Q9UG56 (Q9UG56 whole entry, looked up): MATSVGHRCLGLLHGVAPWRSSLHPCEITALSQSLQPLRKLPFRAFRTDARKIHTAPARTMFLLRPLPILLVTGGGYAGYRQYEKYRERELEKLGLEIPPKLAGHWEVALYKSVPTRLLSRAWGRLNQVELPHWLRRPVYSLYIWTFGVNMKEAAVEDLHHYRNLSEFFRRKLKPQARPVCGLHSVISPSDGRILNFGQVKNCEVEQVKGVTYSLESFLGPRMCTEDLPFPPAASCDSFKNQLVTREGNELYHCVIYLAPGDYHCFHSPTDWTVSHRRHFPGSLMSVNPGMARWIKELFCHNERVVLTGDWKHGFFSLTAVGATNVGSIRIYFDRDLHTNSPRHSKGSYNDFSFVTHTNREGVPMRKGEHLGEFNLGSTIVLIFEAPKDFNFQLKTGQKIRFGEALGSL
# Sequence of UniProt Q9Y478 (Q9Y478 whole entry, looked up): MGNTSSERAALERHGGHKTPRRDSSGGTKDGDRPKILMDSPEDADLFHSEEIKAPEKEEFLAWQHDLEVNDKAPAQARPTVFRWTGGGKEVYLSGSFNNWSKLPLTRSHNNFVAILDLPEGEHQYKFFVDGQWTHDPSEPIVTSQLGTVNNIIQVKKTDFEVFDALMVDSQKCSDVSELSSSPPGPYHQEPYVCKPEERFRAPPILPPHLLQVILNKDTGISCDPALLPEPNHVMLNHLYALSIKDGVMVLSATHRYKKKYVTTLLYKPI
# Sequence of UniProt Q96A00 (Q96A00 whole entry, looked up): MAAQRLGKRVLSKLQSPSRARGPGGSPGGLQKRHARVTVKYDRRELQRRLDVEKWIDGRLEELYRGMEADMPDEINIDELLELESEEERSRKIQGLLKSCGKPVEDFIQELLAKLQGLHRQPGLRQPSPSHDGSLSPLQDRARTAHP
row,Target,log2 fold change
1,PHF5A (UniProt Q7RTV0),0.109
2,PRKAR2A (UniProt P13861),0.058
3,PRUNE1 (UniProt Q86TP1),-0.021
4,POMP (UniProt Q9Y244),-0.053
5,PPT2 isoform 3 (UniProt Q9UMR5),0.037
6,PIP4P1 isoform 2 (UniProt Q86T03),-0.062
7,POLD1 (UniProt P28340),-0.011
8,PGGT1B (UniProt P53609),-0.028
9,PPP1R14A (UniProt Q96A00),-0.073
10,PRMT3 (UniProt O60678),0.079
11,PEX11B (UniProt O96011),0.012
12,PCYT1A (UniProt P49585),-0.137
13,PISD (UniProt Q9UG56),0.147
14,PSMD5 (UniProt Q16401),-0.042
15,PRPF40A (UniProt O75400),0.13
16,PDIK1L (UniProt Q8N165),-0.197
17,PMPCA (UniProt Q10713),0.055
18,PDCD2L (UniProt Q9BRP1),0.041
19,PSMC6 (UniProt P62333),-0.01
20,PRKAB1 (UniProt Q9Y478),0.015
21,PDSS2 (UniProt Q86YH6),-0.022
22,POLA1 (UniProt P09884),-0.066
23,PGM3 isoform 4 (UniProt O95394),0.02
